Laboratory results reported in PMC4336329 (PLoS ONE, 2015).
In all, about 310,000 compounds went through this assay and about 14,000 (4.5%) showed an effect of 50% or more. Effects have a minus sign here. Many of the other results were omitted from the sample, so strong results are more common in it than they were.

Each molecule was assayed against human ether-à-go-go-related gene (hERG) potassium channel (human, UniProt Q12809) (assay: primary screen, population patch clamp on CHO cells stably expressing hERG; higher = less effect of the substance).
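Further: peak tail current of the secondary pulse compared with the same well before compound.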

Sequence of human ether-à-go-go-related gene (hERG) potassium channel (Q12809 whole entry, looked up): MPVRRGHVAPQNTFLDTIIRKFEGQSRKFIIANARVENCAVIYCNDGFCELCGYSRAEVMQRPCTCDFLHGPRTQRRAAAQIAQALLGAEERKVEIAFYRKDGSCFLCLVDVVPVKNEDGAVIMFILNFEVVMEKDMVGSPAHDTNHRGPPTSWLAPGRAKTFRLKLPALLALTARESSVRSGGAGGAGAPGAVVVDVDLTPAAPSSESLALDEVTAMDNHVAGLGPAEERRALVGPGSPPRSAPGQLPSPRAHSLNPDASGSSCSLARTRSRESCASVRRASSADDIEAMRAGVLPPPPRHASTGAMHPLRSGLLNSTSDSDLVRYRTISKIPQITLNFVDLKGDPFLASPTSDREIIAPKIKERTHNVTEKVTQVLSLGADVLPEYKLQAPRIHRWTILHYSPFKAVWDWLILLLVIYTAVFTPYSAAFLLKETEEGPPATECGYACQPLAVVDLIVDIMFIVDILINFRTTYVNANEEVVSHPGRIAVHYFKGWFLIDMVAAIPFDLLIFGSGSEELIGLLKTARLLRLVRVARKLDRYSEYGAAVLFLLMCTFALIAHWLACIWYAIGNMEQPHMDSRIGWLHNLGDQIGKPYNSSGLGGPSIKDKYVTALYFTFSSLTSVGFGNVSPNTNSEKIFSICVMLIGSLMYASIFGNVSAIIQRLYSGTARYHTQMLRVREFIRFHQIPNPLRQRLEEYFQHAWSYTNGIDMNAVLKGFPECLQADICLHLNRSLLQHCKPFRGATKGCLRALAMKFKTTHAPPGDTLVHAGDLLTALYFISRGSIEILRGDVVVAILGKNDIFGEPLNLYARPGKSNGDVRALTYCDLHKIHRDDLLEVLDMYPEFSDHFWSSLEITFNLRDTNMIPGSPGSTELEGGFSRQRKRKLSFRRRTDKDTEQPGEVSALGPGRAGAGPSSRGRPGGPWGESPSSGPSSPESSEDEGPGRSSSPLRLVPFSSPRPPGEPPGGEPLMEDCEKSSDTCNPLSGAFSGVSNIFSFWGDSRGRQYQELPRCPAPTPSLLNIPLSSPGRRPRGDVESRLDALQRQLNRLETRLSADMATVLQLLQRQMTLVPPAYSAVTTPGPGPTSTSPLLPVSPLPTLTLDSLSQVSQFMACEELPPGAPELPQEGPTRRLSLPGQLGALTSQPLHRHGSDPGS

Compound | hERG current change (%, negative = inhibition) at 10uM [%]
Cc1sc(NC(=O)c2ccco2)c(C(c2cccnc2)N2CCCC2)c1C (stereo not shown) | -8.45
Cc1cccc(NC(=O)Cn2cnc3c(cnn3-c3ccc(F)cc3)c2=O)c1C | 2.99
O=[N+]([O-])c1ccc(C(O)C[n+]2ccccc2)cc1.[I-] (stereo not shown) | 12
COc1ccc(-c2sc(NC(=O)c3ccc(C)cc3)nc2-c2ccc([N+](=O)[O-])cc2)cc1 | 9.66
Cc1ccccc1NC(=S)N(CCN(C)C)C(C)c1cccnc1 (stereo not shown) | -50.1
C[C@H]1CN=C(Nc2ccccc2)N1CCCC1CCCC1 | -58.7
CCC(=O)Nc1cccc(-c2nnc(-c3cccc(NC(=O)CC)c3)o2)c1 | 7.83
COc1ccc(C(=O)N2CCN(CCc3ccccc3)CC2)cc1[N+](=O)[O-] | -75.6
Nc1ccc2c(c1)C(=O)Cc1ccccc1S2 | 9.05
Cc1ccc(C)c(N2CCN(CCCNC(=O)Cn3cccc3C(=O)c3ccccc3)CC2)c1 | -87.2
Cc1ccc(CSCC(=O)Nc2ccc3c(c2)OCO3)cc1 | -14.5
Cl.NC(=O)c1ccc(OCCC(O)N2CC=C(c3ccc(F)cc3)CC2)cc1 (stereo not shown) | -71.2
O=C(CN1CCN(Cc2ccccc2)CC1)N1CCCc2c1c(=O)oc1ccc(O)cc21 | -14
COc1cc(C)c(NC(=S)Nc2cccc(Cl)c2)cc1OC | 6.72
CN(C)CCCNc1ccc(-c2n[nH]c(=O)c3ccccc23)cc1[N+](=O)[O-] | 1.1
Cc1[nH]c2ccccc2c1SCc1nnc(SCc2ccccc2)n1C | 4.6
O=C(Cn1c(=O)n(CCC(=O)N2CCCCC2)c(=O)c2sccc21)NCc1ccccc1 | 5.68
O=C(N/C=C/c1ccccc1)Nc1ccc(Cl)cc1 | 10.3
c1ccc(-c2noc(-c3ccccc3-c3ccccc3)n2)cc1 | 5.26
Cc1cc(CN(C)C(=O)c2ccc(OC3CCN(Cc4ccccn4)CC3)cc2)on1 | -37.7
COc1cc(C(=O)NC2CCN(Cc3nnnn3Cc3ccc(F)cc3)CC2)cc(OC)c1OC | -0.888
CCOC(=O)c1oc2ccc(OC)cc2c1NC(=O)CN1CCN(C)CC1.Cl | -5.54

Compound | hERG current change (%, negative = inhibition) at 10uM [%]
COC1=CC(=O)C(O)=C(CCCCCCC/C=C/CCCCCCCC2=C(O)C(=O)C=C(OC)C2=O)C1=O | -3
C/C(=N\Nc1ccc(Cl)cc1)c1c(O)cc(C)oc1=O | 15.3
CC(C)Nc1cc(C(C)(C)C)nc2c(-c3ccccc3)cnn12 | 8.72
COc1ccc(S(=O)(=O)Cc2ccc(C(=O)N3CCOCC3)o2)cc1 | 1.23
Cc1nnc(-c2cnn(-c3ccccc3)c2N)n1Cc1cccc(C(F)(F)F)c1 | -18.8
O=C(CSc1ccccn1)Nc1ccc(Cl)c([N+](=O)[O-])c1 | -19.6
COc1ccc2[nH]c(=O)c(CN(Cc3cccnc3)C(=O)Nc3ccccc3)cc2c1 | -54.6
O=C(NCC1CCCO1)c1cccc(NC(=O)c2ccco2)c1 (stereo not shown) | 0.813
CN(Cc1cccs1)C(=O)c1ccc(S(=O)(=O)NCc2ccco2)cc1 | -54.2
COc1ccc(N(CC(=O)NCc2cccs2)S(=O)(=O)c2ccc(F)cc2)cc1 | -0.742
Cl.NCCOc1ccccc1OCCN | 22.1
Cc1cc(C=O)c(C)n1-c1ccc(Oc2ccc([N+](=O)[O-])cn2)cc1 | -56.7
O=C(Nc1ccc(Cl)cc1Cl)c1ccc2c(=O)n3c(nc2c1)CCC3 | -39.8
Cc1ccc(-c2ccc(=O)n(CC(=O)NCCN(CC(C)C)CC(C)C)n2)cc1 | -16.3
C=CCN1C(=O)c2ccccc2C1(O)Cc1ccccc1 (stereo not shown) | 16.5
CN(C(=O)C1CCC(=O)N(CCCN2CCCC2=O)C1)C(C1CC1)C1CC1 (stereo not shown) | 12.1
COc1cc(N2C(=O)c3ccccc3C2=O)c(Cl)cc1C(=O)OCC(=O)N1CCOCC1 | -9.43
CSc1ccccc1C(=O)NC1CCCN(Cc2ccccc2F)C1 (stereo not shown) | -11.5
COc1cccc(CNC(=O)CCC2CCCN(C(=O)CCC(F)(F)F)C2)c1 (stereo not shown) | -5.17
FC(F)(F)c1cccc(N2Cc3ccccc3C2)c1 | 6.28
CC(C)Cc1nnc(NC(=O)CN2C(=O)NC3(CCCC3)C2=O)s1 | -9.22
